CYP2C9 inhib = blocks human cytochrome P450 2C9 | P11712 | CYP2C9 Supersomes, luciferin-H conversion, luminescence | inhibition, % at 5 µM | actives 20% (n = 96,000) | AID 777;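 active means blocking of liver enzyme CYP2C9 beyond about 50% at 5 µM, limit read from the data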
CYP2C19 inhib = human CYP2C19 inhibition; CYP2C19 Supersomes, luciferin-H EGE luminescence, 30 min; actives 21% (n = 96,000); P33261; AID 778; inhibition, % at 5 µM;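 active means CYP2C19 inhibition above a set limit at 5 µM in the primary screen, cut at about 50% in these data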;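 further: plate controls were negative control wells for no effect and 2.5 mM tranylcypromine positive control for full effect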
hDAT+cocaine = changed human dopamine transporter uptake under cocaine IC80. LLC-PK1 hDAT cells, [14C]-dopamine uptake with cocaine IC80; actives deviate in either direction. actives 1.3% (n = 110,000). B-score at 10 µM. Q01959;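 active means Z score or B-score, a plate-position-corrected score, falls beyond the plate's 99.7% confidence bounds, in either direction; inactive means both scores lie inside the 99.7% bounds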;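 further: scored against the spread of the other compound wells on the same plate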
Target sequence (Q01959 whole entry, looked up): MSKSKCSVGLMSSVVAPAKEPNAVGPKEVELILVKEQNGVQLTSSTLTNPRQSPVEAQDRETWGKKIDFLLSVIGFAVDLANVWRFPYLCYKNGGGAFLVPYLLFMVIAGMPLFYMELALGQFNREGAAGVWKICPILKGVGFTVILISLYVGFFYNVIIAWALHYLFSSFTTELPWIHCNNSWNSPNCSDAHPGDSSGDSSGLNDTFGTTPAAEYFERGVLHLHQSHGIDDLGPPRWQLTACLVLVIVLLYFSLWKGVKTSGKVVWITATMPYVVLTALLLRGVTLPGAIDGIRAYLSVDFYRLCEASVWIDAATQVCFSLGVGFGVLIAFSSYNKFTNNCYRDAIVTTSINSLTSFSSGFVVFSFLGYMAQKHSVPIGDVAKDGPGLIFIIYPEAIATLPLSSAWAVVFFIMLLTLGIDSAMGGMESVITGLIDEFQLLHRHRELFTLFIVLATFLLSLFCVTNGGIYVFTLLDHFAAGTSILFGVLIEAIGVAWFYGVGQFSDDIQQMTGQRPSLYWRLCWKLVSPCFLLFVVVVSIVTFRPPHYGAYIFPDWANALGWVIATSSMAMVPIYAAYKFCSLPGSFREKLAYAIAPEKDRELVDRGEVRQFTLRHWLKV
D1 mod = allosterically modulates the human D1 dopamine receptor; actives 5.9% (n = 58,000); P21728; B-score at 10 µM; HEK293 D1, CRE-luciferase, dopamine EC30 potentiation; actives deviate in either direction;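 active means luminescence count or its row- and column-corrected plate score outside the 99.7% band of the plate's sample wells, on either side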
CYP2C19 activ = activators of human cytochrome P450 2C19 | recombinant CYP2C19, luciferin-H EGE luminescence; stronger effect = higher value; 0 = fully inhibited enzyme, 1 = untreated enzyme | activation factor at 5 µM | 96,000 tested, under 10 active;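 active means activation factor of at least 2 at 5 µM in the primary screen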;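 further: 0 = wells with 2.5 mM tranylcypromine and 1 = vehicle-only wells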
CYP2C9 activ = activators of human CYP2C9 | activation factor at 5 µM | recombinant CYP2C9, luciferin-H conversion, luminescence; stronger effect = higher value; factor 1 = untreated enzyme, 0 = blocked | AID 1024 | P11712 | actives 1.4% (n = 96,000);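 active means activation factor of 2 or more for CYP2C9 at a 5 µM dose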;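 further: 0 = sulfaphenazole-blocked wells and 1 = vehicle-only wells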
An asterisk follows results filed as active; . = no result shown. This is a sample that favours compounds with a hit; in the whole collection about 28% have one here.

SMILES	CYP2C9 inhib	CYP2C19 inhib	hDAT+cocaine	D1 mod	CYP2C19 activ	CYP2C9 activ
CCCCc1ccc(-c2nc(-c3ccncc3)no2)cc1	67*	84*	-0.62	0.29	0.2	0.3
CC(Oc1ccccc1)C(=O)NCc1cccnc1 (stereo not drawn)	-1	16	0.27	0.0022	0.8	1
O=S(=O)(c1ccccc1)c1nc(-c2ccccc2)oc1N1CCCCC1	-22	20	-0.064	.	0.8	1.2
CCN(CCNC(=O)C1CCN(S(C)(=O)=O)CC1)c1ccccc1	-18	5	0.17	0.0073	1	1.2
O=C(C1CCC(N2C(=O)C3CC=CCC3C2=O)CC1)N1CCCCC1 (stereo not drawn)	46	32	-0.4	0.22	0.7	0.5
CCOC(=O)CN1C(=O)C(O)(C2CCc3ccccc3C2=O)c2ccccc21 (stereo not drawn)	15	73*	0.67	0.43	0.3	0.8
CN(C)CCCNC(=O)c1ccc(CN(c2ccccc2)S(C)(=O)=O)cc1	64*	21	-1.2	0.061	0.8	0.4
O=C(/C=C/c1ccccc1)N1CCN(c2cccc(Cl)n2)CC1	46	25	0.23	.	0.7	0.5
COc1cccc(CNC(=O)CSCc2cnn(-c3ccccc3)c2-n2cccc2)c1	94*	92*	-0.097	.	0.1	0.1
Cc1nnc(SCCC(=O)Nc2nc(-c3ccccc3)ns2)s1	40	53*	-0.93	-0.084	0.5	0.6
COc1cc(NS(=O)(=O)c2ccc(F)cc2)c(OC)cc1NC(=O)C1CC1	16	98*	0.24	-1	0	0.8
Cc1cccc(-c2nnc(SCc3ccc(C#N)cc3)n2Cc2ccco2)c1	35	42	1.7	.	0.6	0.6
CC(=O)NCCOc1ccc(C(=O)O)cc1	-20	-17	1	-0.093	1.2	1.2
CC(=O)C1=C(C)NC(C)=C(C(C)=O)C1c1cccs1	62*	94*	0.26	0.041	0.1	0.4
Cc1cc(C)nc(N2CCC(C(=O)NCc3cccs3)CC2)n1	-23	1	-1.7	-0.05	1	1.2
COc1ccc2[nH]c(C)c(CN3CCC(C)CC3)c(=O)c2c1	-11	-15	0.013	.	1.2	1.1
CCOc1ccc(N2C(=O)CS/C2=C(\C(Cl)=C(Cl)Cl)[N+](=O)[O-])cc1	55*	38	0.3	.	0.6	0.5
O=C(O)CCNC(=O)c1ccc(Br)o1	-8	-10	-0.39	0.72	1.1	1.1
COC(=O)c1ccc(COc2ccc(C3C4=C(CCCC4=O)Nc4onc(C)c43)cc2)cc1 (stereo not drawn)	68*	17	1.8	-0.088	0.8	0.3
CCCCc1ccc(-c2ccc(Br)cc2)nc1	.	.	-0.54	.	.	.
Cn1c(C(N)=O)cnc1Sc1ncc(C(F)(F)F)cc1Cl	-74	2	-0.88	.	1	1.7
COc1ccc(-c2c(C(=O)O)nc3ccccc3c2C(=O)O)cc1	1	4	0.03	.	1	1
CCO[C@@H]1OC(C(=O)N2CCN(Cc3ccc4c(c3)OCO4)CC2)=C[C@H](C2CCCCC2)[C@H]1CCCO	.	.	0.2	.	.	.
O=C(Nc1ccc(F)cc1)c1cc(S(=O)(=O)Nc2ccc(F)cc2)cs1	90*	77*	0.81	.	0.2	0.1
Cn1c(SCc2ccc(F)cc2)nnc1-c1ccccn1	5	88*	-0.039	-0.33	0.1	0.9
SMILES	CYP2C9 inhib	CYP2C19 inhib	hDAT+cocaine	D1 mod	CYP2C19 activ	CYP2C9 activ
CCn1c(SCc2nc3ccccc3[nH]2)nnc1-c1ccccc1OC	70*	100*	-0.12	0.033	0	0.3
CCCCCC(=O)N/N=C(\C)c1ccc(Cl)cc1	32	48	-0.54	.	0.5	0.7
Cc1nc2sccn2c1P(c1c(C)nc2sccn12)c1c(C)nc2sccn12	63*	72*	-0.081	0.84	0.3	0.4
CC1CCCN(C(=O)c2ccc(CNc3c(N4CCCCC4)c(=O)c3=O)cc2)C1 (stereo not drawn)	2	10	0.72	.	0.9	1
CCOC(=O)N1CCN(C/C(C)=C/c2ccccc2)CC1	65*	61*	-0.099	-0.0063	0.4	0.4
O=C(CC(=O)N/N=C/c1ccc(Cl)cc1Cl)NCc1ccccc1	44	55*	-0.77	.	0.4	0.6
O=C(CS(=O)CC(=O)Nc1cccc2c1CCCC2)Nc1ccc(F)cc1 (stereo not drawn)	21	7	0.11	-0.28	0.9	0.8
O=c1[nH]c2ccccc2n1Cc1ccc(F)cc1	.	.	.	-0.46	.	.
CCn1c(N2CCN(C(=O)NC3CCCCC3)CC2)nc2ccccc21	.	.	0.08	.	.	.
CC1CCC(NCc2ccco2)CC1 (stereo not drawn)	-12	-20	-2.1	.	1.2	1.1
Cc1c(N=CC=Nc2c(C)n(C)n(-c3ccccc3)c2=O)c(=O)n(-c2ccccc2)n1C	0	-1	.	-0.63	1	1
Cc1ccc(Cl)cc1N1CCN(S(=O)(=O)c2cnc[nH]2)CC1	97*	99*	-1.2	0.38	0	0
CC1(C)CC(=O)C=C(Nc2ccc(S(N)(=O)=O)cc2)C1	26	-6	0.59	-0.24	1.1	0.7
CCn1c(SCC(=O)Nc2nc3c(s2)CCCC3)nnc1-c1ccccc1	88*	81*	3.7*	3.7	0.2	0.1
O=C(Nc1ccccc1)N1CC=C(c2ccc(F)cc2)CC1	30	56*	0.4	-0.58	0.4	0.7
Cc1ccc(C2C=C(c3ccccc3OC(F)F)Nc3ncnn32)cc1 (stereo not drawn)	66*	36	.	.	0.6	0.3
C#Cc1ccc([C@@H]2C=C(C(=O)NCc3ccccc3)O[C@H](OCC)[C@H]2CCCO)cc1	.	.	0.49	.	.	.
Cc1cc(C)c2c(-n3cccc3)c(C(=O)NNS(=O)(=O)c3ccccc3)sc2n1	96*	33	0.73	.	0.7	0
Cc1cc(C)nc(SCNC(=O)c2ccc(Cl)cc2)n1	-63	91*	0.41	.	0.1	1.6
CN(C)S(=O)(=O)Oc1ccsc1C(=O)Nc1ccccc1Cl	66*	79*	-2.3	.	0.2	0.3
COc1ccc(N2C(=O)CCC(C(=O)c3ccccc3)=C2C)cc1	37	95*	0.18	-0.29	0.1	0.6
COC(=O)C1=C(C)NC(=O)C1(NC(=O)CN1CCCC1=O)C(F)(F)F (stereo not drawn)	.	.	0.28	0.085	.	.
CC(Sc1ccsc1[N+](=O)[O-])C(=O)NCCc1ccc(Cl)cc1 (stereo not drawn)	70*	57*	-1.4	.	0.4	0.3
